{
  "source": "ChEMBL document CHEMBL4808148",
  "about": "“HDAC6 screening dataset using tau-based substrate in an enzymatic assay yields selective inhibitors and activators” (2021)",
  "key": {"[1]": {"biological_target": "T1, Protein deacetylase HDAC6 (Homo sapiens) (UniProt Q9UBN7)", "T1 sequence (whole entry)": "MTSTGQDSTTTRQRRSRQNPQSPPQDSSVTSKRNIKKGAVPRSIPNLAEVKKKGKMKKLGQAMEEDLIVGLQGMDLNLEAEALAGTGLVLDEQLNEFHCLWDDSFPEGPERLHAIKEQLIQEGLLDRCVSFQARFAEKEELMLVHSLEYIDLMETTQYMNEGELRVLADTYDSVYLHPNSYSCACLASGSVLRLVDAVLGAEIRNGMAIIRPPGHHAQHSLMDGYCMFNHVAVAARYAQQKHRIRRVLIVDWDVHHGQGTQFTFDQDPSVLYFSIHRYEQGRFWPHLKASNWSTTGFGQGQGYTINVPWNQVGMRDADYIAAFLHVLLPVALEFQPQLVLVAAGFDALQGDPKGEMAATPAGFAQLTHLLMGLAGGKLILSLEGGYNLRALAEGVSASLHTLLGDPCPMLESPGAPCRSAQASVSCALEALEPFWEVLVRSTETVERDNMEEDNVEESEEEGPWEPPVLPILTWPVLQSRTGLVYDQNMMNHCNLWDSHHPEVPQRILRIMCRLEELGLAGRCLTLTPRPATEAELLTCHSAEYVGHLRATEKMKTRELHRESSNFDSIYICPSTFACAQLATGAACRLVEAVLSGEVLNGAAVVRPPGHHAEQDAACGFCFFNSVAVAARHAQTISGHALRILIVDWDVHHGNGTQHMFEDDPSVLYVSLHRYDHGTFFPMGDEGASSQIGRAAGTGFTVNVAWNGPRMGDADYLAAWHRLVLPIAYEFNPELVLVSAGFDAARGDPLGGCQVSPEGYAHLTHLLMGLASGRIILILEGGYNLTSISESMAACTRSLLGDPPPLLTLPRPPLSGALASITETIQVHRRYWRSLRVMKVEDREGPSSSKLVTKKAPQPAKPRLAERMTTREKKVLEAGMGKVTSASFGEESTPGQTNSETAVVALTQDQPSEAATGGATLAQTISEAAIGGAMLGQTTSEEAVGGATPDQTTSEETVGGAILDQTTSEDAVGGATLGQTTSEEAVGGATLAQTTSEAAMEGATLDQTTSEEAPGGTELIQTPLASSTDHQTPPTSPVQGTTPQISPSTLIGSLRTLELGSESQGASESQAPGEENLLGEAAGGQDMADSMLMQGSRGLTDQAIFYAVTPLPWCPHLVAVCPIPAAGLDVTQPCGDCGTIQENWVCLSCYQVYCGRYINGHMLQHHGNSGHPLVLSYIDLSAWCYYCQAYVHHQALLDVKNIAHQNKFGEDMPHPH", "conditions": "at 10 µM"}, "[2]": {"biological_target": "Protein deacetylase HDAC6 (Homo sapiens) (UniProt Q9UBN7)", "conditions": "at 10 µM", "remark": "listed apart in the source"}},
  "note": "Hit rate of the full screen: of about 5,600 compounds, about 150 (2.7%) showed an effect of 50% or more. The full list was thinned out, with strong results kept by preference.",
  "data": [
    {"compound": "CC1=NN(c2ccccc2)C(=O)C1", "values": [
      {"measurement": "inhibition", "setting": "[1]", "result": -3.47, "unit": "%"}
    ]},
    {"compound": "O=C(Nc1ccc(S(=O)(=O)Nc2nccs2)cc1)C(c1ccccc1)c1ccccc1", "values": [
      {"measurement": "inhibition", "setting": "[1]", "result": -1.03, "unit": "%"}
    ]},
    {"compound": "CCCCOc1ccc(C(=O)CCN2CCCCC2)cc1", "values": [
      {"measurement": "inhibition", "setting": "[1]", "result": -4.56, "unit": "%"}
    ]},
    {"compound": "CC(C)c1ccc(-c2cc(=O)c3ccccc3o2)cc1", "values": [
      {"measurement": "inhibition", "setting": "[1]", "result": 77.3, "unit": "%"}
    ]},
    {"compound": "N#CCNC(=O)c1ccc(-c2ccnc(Nc3ccc(N4CCOCC4)cc3)n2)cc1", "values": [
      {"measurement": "inhibition", "setting": "[1]", "result": -5.68, "unit": "%"}
    ]},
    {"compound": "COc1ccc(-c2cc(=O)c3c(OC)c(OC)c(OC)c(OC)c3o2)cc1", "values": [
      {"measurement": "inhibition", "setting": "[1]", "result": -4.13, "unit": "%"}
    ]},
    {"compound": "CN[C@H](CNC(=O)N1CCC[C@@H]([C@@H](OCCNC(=O)OC)c2cccc(Cl)c2)C1)C[C@H]1CCCOC1", "values": [
      {"measurement": "inhibition", "setting": "[1]", "result": 8.55, "unit": "%"}
    ]},
    {"compound": "O=S(=O)(NCCCCCCc1ccccc1)c1cccc2c(Cl)cccc12", "values": [
      {"measurement": "inhibition", "setting": "[1]", "result": -3.75, "unit": "%"}
    ]},
    {"compound": "N=C(N)c1cc2ccc(OC(=O)c3cccs3)cc2s1", "values": [
      {"measurement": "inhibition", "setting": "[1]", "result": 98.3, "unit": "%"}
    ]},
    {"compound": "N[C@@H]1c2cccnc2[C@H](OC(=O)N2CCC(n3c(=O)[nH]c4ncccc43)CC2)CC[C@H]1c1cccc(F)c1F", "values": [
      {"measurement": "inhibition", "setting": "[1]", "result": -1.43, "unit": "%"}
    ]},
    {"compound": "c1ccc2[nH]c(-c3cscn3)nc2c1", "values": [
      {"measurement": "inhibition", "setting": "[1]", "result": 84.5, "unit": "%"}
    ]},
    {"compound": "O=S(=O)(O)CC(S)CS", "note": "(stereo not drawn)", "values": [
      {"measurement": "inhibition", "setting": "[1]", "result": 2.52, "unit": "%"}
    ]},
    {"compound": "COc1cc(Br)c(S(=O)(=O)Nc2ccc(C(F)(F)F)c(O[C@@H]3CCN(C)C3)c2)cc1OC", "values": [
      {"measurement": "inhibition", "setting": "[1]", "result": -1.99, "unit": "%"}
    ]},
    {"compound": "N#C/C(=C\\c1cccn1S(=O)(=O)c1cccc([N+](=O)[O-])c1)S(=O)(=O)c1ccc(F)cc1", "values": [
      {"measurement": "inhibition", "setting": "[1]", "result": 6.35, "unit": "%"}
    ]},
    {"compound": "CSc1ccc(C(=O)N[C@@H]2CCCC[C@@H]2NC(=O)CNC(=O)c2cc(C(F)(F)F)ccc2NC(=O)NC(C)C)cc1", "values": [
      {"measurement": "inhibition", "setting": "[1]", "result": -5.32, "unit": "%"}
    ]},
    {"compound": "CSC1SC[C@H]2C(=O)N(C)[C@@H](C(C)C)C(=O)OC[C@@H](NC(=O)c3cnc4ccccc4n3)C(=O)N[C@@H](C)C(=O)N(C)[C@@H]1C(=O)N(C)[C@@H](C(C)C)C(=O)OC[C@@H](NC(=O)c1cnc3ccccc3n1)C(=O)N[C@@H](C)C(=O)N2C", "note": "(stereo partly drawn)", "values": [
      {"measurement": "inhibition", "setting": "[1]", "result": -2.22, "unit": "%"}
    ]},
    {"compound": "Cc1cc(OCC(=O)O)cc(C)c1Cc1ccc(O)c(C(C)C)c1", "values": [
      {"measurement": "inhibition", "setting": "[1]", "result": -5.84, "unit": "%"}
    ]},
    {"compound": "N#Cc1ccc(-c2ccc(S(=O)(=O)Nc3cccc(N)n3)cc2)cc1", "values": [
      {"measurement": "inhibition", "setting": "[1]", "result": 2.23, "unit": "%"}
    ]},
    {"compound": "O=C(Nc1ccc(C(=O)O)c(O)c1)c1ccccc1", "values": [
      {"measurement": "inhibition", "setting": "[1]", "result": 95.5, "unit": "%"}
    ]},
    {"compound": "OXALIPLATIN, CHEMBL414804", "values": [
      {"measurement": "inhibition", "setting": "[2]", "result": -4.35, "unit": "%"}
    ]},
    {"compound": "Nc1ccn([C@@H]2O[C@@](CO)(CCl)[C@@H](O)[C@H]2F)c(=O)n1", "values": [
      {"measurement": "inhibition", "setting": "[1]", "result": -1.66, "unit": "%"}
    ]},
    {"compound": "N#Cc1c(N)nc(SCc2csc(-c3ccc(Cl)cc3)n2)c(C#N)c1-c1ccc(OCCO)cc1", "values": [
      {"measurement": "inhibition", "setting": "[1]", "result": 2.06, "unit": "%"}
    ]},
    {"compound": "Cc1ccc(-c2ccc(C)cn2)nc1", "values": [
      {"measurement": "inhibition", "setting": "[1]", "result": 70.4, "unit": "%"}
    ]},
    {"compound": "O=C(CN1C(=O)C2(CCCC2)NC[C@H]1c1cc(F)cc(F)c1)Nc1ccc2c(c1)C[C@@]1(C2)C(=O)Nc2ncccc21", "values": [
      {"measurement": "inhibition", "setting": "[1]", "result": -4.92, "unit": "%"}
    ]},
    {"compound": "O=C(O)c1ccc2c(c1)nc(Nc1cccc(Cl)c1)c1ccncc12", "values": [
      {"measurement": "inhibition", "setting": "[1]", "result": -4.86, "unit": "%"}
    ]},
    {"compound": "CCCCNc1ncc(-c2ccc(CN3CCOCC3)cn2)c(N[C@H]2CC[C@H](O)CC2)n1", "values": [
      {"measurement": "inhibition", "setting": "[1]", "result": -9.04, "unit": "%"}
    ]},
    {"compound": "N#C/C(=C\\c1ccc(O)c(O)c1)C(N)=O", "values": [
      {"measurement": "inhibition", "setting": "[1]", "result": 18.8, "unit": "%"}
    ]},
    {"compound": "O=C(Nc1ccccc1)c1cc([N+](=O)[O-])ccc1Cl", "values": [
      {"measurement": "inhibition", "setting": "[1]", "result": -4.52, "unit": "%"}
    ]},
    {"compound": "O=C(O)c1cc2ccccc2s1", "values": [
      {"measurement": "inhibition", "setting": "[1]", "result": -8.12, "unit": "%"}
    ]},
    {"compound": "CCCc1c(OCCCOc2ccc(OCC(=O)O)cc2)ccc(CC=O)c1O", "values": [
      {"measurement": "inhibition", "setting": "[1]", "result": -1.53, "unit": "%"}
    ]},
    {"compound": "COc1ccc(C(=O)c2ccc(C)cc2)c(O)c1", "values": [
      {"measurement": "inhibition", "setting": "[1]", "result": 5.59, "unit": "%"}
    ]},
    {"compound": "CC(C(=O)O)c1ccc(N2Cc3ccccc3C2=O)cc1", "note": "(stereo not drawn)", "values": [
      {"measurement": "inhibition", "setting": "[1]", "result": 82.1, "unit": "%"}
    ]},
    {"compound": "CCCn1c(=O)[nH]c2nc(-c3ccc(S(=O)(=O)O)cc3)[nH]c2c1=O", "values": [
      {"measurement": "inhibition", "setting": "[1]", "result": 1.08, "unit": "%"}
    ]}
  ]
}
